Screening results deposited in PubChem by Broad Institute.
PD-1 reversal – reversal of PD-1 mediated T-cell inhibition; primary human CD4 T cells, PD-L1 beads, CellTiter-Glo 96 h; activation, % (concentration not given with the values); 29,000 tested, under 10 active; AID 2316; call rule not given here
Hedgehog inh – blocks Sonic Hedgehog signaling | Shh-LIGHT2 Gli-luciferase reporter, 30 h | inhibition, % (test concentration not listed) | 22,000 compounds, 2.1% hits | AID 2313;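 active = mean inhibition across valid replicates above about 65%, limit read from the data; inconclusive = mean under the limit, yet half or more replicates past it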;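 also: pathway switched on by Shh-conditioned medium diluted 1 in 25 in low serum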
MITF inhib – blocks MITF activity; TRPM1 promoter luciferase, luminescence, 24 h; inhibition, % (no concentration beside the values); 37,000 compounds, 0.28% hits; AID 2240; in the data active = inhibition above about 85%; inconclusive = no clear call, values can overlap the other calls; inactive = below about 68%;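 also: human melanocyte line stably carrying TRPM1 promoter luciferase reporter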
NOMO-1 viab – STK33 inhibitor candidate reducing NOMO-1 cell viability | NOMO-1 AML viability, CellTiter-Glo luminescence, 72 h | inhibition, % (concentration not given with the values) | 37,000 compounds, 7.5% hits; in the data active = inhibition above about 80%; inconclusive = no clear call, values can overlap the other calls
Numbers stand for hits; – = inactive; ? = inconclusive; · = no result given. An excerpt weighted towards active compounds, which were near 7.8% of everything screened.

SMILES	PD-1 reversal	Hedgehog inh	MITF inhib	NOMO-1 viab
CCC1CN2CCC3(C(=O)Nc4cccc(O)c43)C2CC1/C(=C/OC)C(=O)OC (configuration not stated)	–	–	–	–
CCOc1cc(CN2CCN(C(=O)COc3ccc(C)cc3)CC2)ccc1OC	–	–	–	–
c1ccc2c(CNCCc3c[nH]c4ccccc34)cccc2c1	–	–	–	106
COc1cc(C2c3cc4c(cc3CC3COC(=O)C32)OCO4)cc(OC)c1OC (configuration not stated)	–	80	–	118
CC(=O)c1cccc(NC(=O)CSC2c3ccccc3-c3ccccc32)c1	–	·	–	–
CC[C@H]1CN2CCc3cc(OC)c(OC)cc3[C@@H]2C[C@@H]1C[C@H]1NCCc2cc(O)c(OC)cc21	·	86	88	120
COc1ccc2c(c1OC)C(=O)O[C@H]2[C@H]1c2cc3c(cc2CCN1C)OCO3	·	–	–	–
CCNC(=S)N1CCN(CC(=O)Nc2ccc(Cl)cc2C(=O)c2ccccc2)CC1	–	·	–	–
COCc1cc(OC(=O)N(C)C)nc(-c2ccncc2)n1	–	·	–	–
CC[C@H]1CN2CC[C@H]1C[C@@H]2[C@@H](O)c1ccnc2ccc(OC)cc12	–	–	–	–
COC(=O)C12CC3CC(C(C)O)C1N(CCc1c2[nH]c2ccc(OC)cc12)C3 (configuration not stated)	–	–	–	–
CCN1C[C@]2(COC)CC[C@H](O)[C@]34C1[C@H](C[C@H]23)[C@@]1(O)C[C@H](OC)[C@H]2C[C@@H]4[C@@H]1[C@H]2OC(C)=O	·	–	–	–
CCOC(=O)c1c(NC(=O)C2C(C)(C)C2(C)C)sc2c1CCC2	–	–	–	–
O=C(CCl)c1cc(Br)c(Br)s1	–	–	–	99
CCN1C[C@]2(C)CC[C@H](OC)[C@@]34C1[C@@]1(OCO[C@@]15C[C@H](OC)[C@H]1C[C@]3(O)[C@@H]5[C@H]1OC)[C@@H](OC(C)=O)[C@H]24	·	–	–	–
O=C(Cn1cc(C(=O)c2ccccc2)c2ccccc21)NCC1CCCO1 (configuration not stated)	–	·	–	–
CCCCCc1cc(OC)c(CC=C(C)C)c(O)c1C(=O)O	·	–	·	·
COc1cc([C@@H]2c3cc4c(cc3[C@@H](O)C3COC(=O)C32)OCO4)cc(OC)c1O (some centres not stated)	·	90	–	102
CC(CCc1ccc(O)cc1)O[C@@H]1O[C@H](CO[C@H]2OC[C@](O)(CO)[C@H]2O)[C@@H](O)[C@H](O)[C@H]1O (some centres not stated)	–	–	–	–
CN(C)Cc1c[nH]c2ccccc12	·	?	–	–
CCCC(=O)O[C@@H]1[C@@H](C)[C@@]2(O)[C@@H](C=C(CO)C[C@]3(O)C(=O)C(C)=C[C@@H]23)[C@@H]2C(C)(C)[C@]12OC(=O)CCC	–	70	–	–
C/C=C(\C)[C@H](O)[C@H](C)/C=C(C)/C=C/C/C(C)=C/Cc1[nH]c(OC)c(OC)c(=O)c1C	–	–	96	99
CN1Cc2c(ccc3c2OCO3)[C@@H]2[C@H]1c1cc3c(cc1C[C@@H]2O)OCO3	–	–	–	138
CCC(O)CC1CCCC(CC(O)c2ccccc2)N1C (configuration not stated)	–	–	–	–
C/C=C(/C)C(=O)O[C@H]1C(C)=C2[C@H]([C@@H]1OC(=O)CCCCCCC)[C@@](C)(OC(C)=O)C[C@H](OC(=O)CCC)[C@@]1(O)[C@H]2OC(=O)[C@@]1(C)O	·	103	105	122
SMILES	PD-1 reversal	Hedgehog inh	MITF inhib	NOMO-1 viab
Cc1nn(Cc2cccc(C(=O)Nc3ccc4oc(=O)cc(C(F)(F)F)c4c3)c2)c(C)c1Cl	–	·	–	–
C/C=C(\C)C(=O)OC1C(C)=C2C(C1OC(=O)CCCCCCC)C(C)(OC(C)=O)CC(OC(=O)CCC)C1(O)C2OC(=O)C1(C)O (configuration not stated)	–	101	–	120
C[C@@H]1C(=O)O[C@H]2[C@H]1CC[C@@]1(C)C=CC(=O)[C@@]3(C)O[C@@]213	–	–	–	88
COc1ccc(CCNCc2cc(Cl)cc(Cl)c2OC)cc1OC	–	·	–	–
CCN(CC)P1(=O)OC(C)(C)CC1(C)O (configuration not stated)	–	–	–	–
COc1cc2c(cc1O)CCNC2C (configuration not stated)	·	–	–	–
COc1ccc2c(c1OC)CN1CCc3cc4c(cc3C1C2)OCO4 (configuration not stated)	·	–	–	–
CC(=O)Oc1ccc(/C=C/c2cc(OC(C)=O)cc(OC(C)=O)c2)cc1	·	–	–	88
CC1=C2C[C@H]3[C@@H](CC=C4C[C@@H](O)CC[C@@]43C)[C@@H]2CC[C@]12O[C@@H]1C[C@H](C)CN[C@H]1[C@H]2C	·	89	–	–
O=c1[nH]c2ccccc2n1C1CCN(CCCC(c2ccc(F)cc2)c2ccc(F)cc2)CC1	·	73	–	116
O=C(CCCN1CCC2(CC1)C(=O)N(Cc1cccc(F)c1)CN2c1ccccc1)c1ccc(F)cc1	·	?	–	91
CCC(C)[C@H]1C(=O)O[C@H](C(C)C)C(=O)N(C)[C@@H](C(C)CC)C(=O)O[C@H](C(C)C)C(=O)N(C)[C@@H](C(C)CC)C(=O)O[C@H](C(C)C)C(=O)N1C (some centres not stated)	–	104	96	119
C=C(C)[C@H]1O[C@H]2CC[C@@]3(C)[C@@](O)(CC[C@H]4[C@@H]5OC(C)(C)[C@H]6C[C@@H]7C(=C)Cc8c(Cl)cc9[nH]c(c5c9c8[C@@]76O)[C@@]43C)[C@]23O[C@@H]3[C@H]1O	·	–	–	116
CO[C@H]1[C@@H](O)[C@@H](C)O[C@@H](O[C@@H]2C=C3C(OC(C)=O)CC4(O)C(CC[C@]5(C)[C@@H](C6=CC(=O)OC6)CC[C@]45O)[C@@]3(C)CC2)[C@@H]1O (some centres not stated)	–	–	–	122
c1cncc(C2N=C(c3cnccn3)NN2)c1 (configuration not stated)	–	–	–	–
Cc1c(O)c(C(=O)O)c(O)c2c1[C@H](C)[C@@H](C)OC2=O	–	–	–	–
CN1CCc2nc3sc(C(=O)C(C)(C)C)c(N)c3cc2C1	–	?	–	122
O=[N+]([O-])c1ccc(O)c([N+](=O)[O-])c1	·	–	105	–
CCOC(=O)c1c(C)n(C(C)C)c2ccc(OC(=O)c3ccccc3)cc12	–	–	–	–
COC(=O)CC1(CC(=O)OC)C(=O)N(C)C(=O)N(C)C1=O	–	·	–	–
COc1ccc2c(c[n+](C)c3c4cc5c(cc4ccc23)OCO5)c1OC	–	–	–	142
COc1cc([C@@H]2c3cc4c(cc3[C@H](OC(C)=O)[C@H]3COC(=O)[C@@H]23)OCO4)cc(OC)c1OC	·	–	–	108
CC(C)[C@]12O[C@H]1[C@@H]1O[C@]13[C@]1(O[C@H]1C[C@H]1C4=C(CC[C@@]13C)C(=O)OC4)[C@@H]2O	·	–	–	114
CN1CCC2=C[C@H](O)[C@H]3OC(=O)c4cc5c(cc4[C@H]3[C@@H]21)OCO5	·	–	–	–
